Assay results taken from ChEMBL document CHEMBL4513216, “Probing the Open Global Health Chemical Diversity Library for Multistage-Active Starting Points for Next-Generation Antimalarials” (ACS Infect Dis, 2020).
Screen size: about 69,000 compounds; about 8,600 (12%) showed an effect of 50% or more. The sample as a whole holds a higher share of strong results than the screen did.

Test system: Plasmodium berghei
Assay: Screen against P. berghei liver stage (PbLuc), transformed with Luciferase, at 10uM
Format: functional, HepG2
Settings: tested at 10 uM

Structure (SMILES)	INHIBITION
Cc1noc(C)c1CN(C)CC(=O)Nc1ccnn1C(C)C1CC1 (configuration not stated)	-72.5%
CC(C)NC(=O)N1CCCn2cnc(CN3CCCC3=O)c2C1	-12.2%
COCC1CN(C(=O)CC2Cc3ccccc3C2)Cc2c1cnn2C (configuration not stated)	59%
COCc1cccc(S(=O)(=O)N2CCSCC2)c1	40%
CN(Cc1csc(-c2cccs2)n1)Cc1ncccc1C(=O)O	5.91%
CC(C)CNC(=O)Cc1cnc(-n2cccc2)s1	28.3%
CNS(=O)(=O)c1cccc(C(C)NCc2ccsc2)c1 (configuration not stated)	36.3%
Cc1cn2c(n1)C(CNCC1=Cc3ccccc3OC1)CCC2 (configuration not stated)	88.5%
Cc1ccc(S(=O)(=O)N2Cc3c(CN(C)C)nn(C)c3C2)cc1	0.542%
Cc1nn(C)c(C)c1CCNC(C)c1ccc(-n2ccnc2C)cc1 (configuration not stated)	87.6%
Cc1[nH]c(=O)[nH]c(=O)c1CN1CCCC(CCc2ccc(F)c(F)c2)C1 (configuration not stated)	4.48%
O=C(c1ccccn1)N1C[C@H]2CC[C@@H](C1)N(C(=O)CCC1CCCC1)C2	-36.6%
CCN(CC)C(=O)c1nnsc1-c1ccccc1	7.25%
CSc1ccc(CN(CCO)Cc2nccn2C)cc1	43.9%
CC1CN(CC2CCCC2)CCN1c1ccc2nncn2n1 (configuration not stated)	82.6%
CC(=O)N1CCC(c2cnc(-c3c(C)n[nH]c3C)cn2)CC1	49.6%
Cc1cccc(S(=O)(=O)NC(=O)CCc2cscn2)c1	18.6%
CCOCC1CC2(CCN(C(=O)c3ccccn3)CC2)CO1 (configuration not stated)	32.4%
CCc1ccc(CCn2cnc(C#N)n2)cc1	37.4%
O=C(N1CCCCC1)N1CCN(CC(O)c2ccc(F)cc2)CC1 (configuration not stated)	9.25%
COc1ccccc1OCC(=O)NCC(C)(O)C1CC1 (configuration not stated)	-3.51%
N#CCc1ccc(NC(=O)N[C@H](CO)Cc2ccc(O)cc2)cc1	11.6%

Structure (SMILES)	INHIBITION
CCN1CCC(CC(=O)NCCc2nc(N)cc(O)n2)CC1	0.348%
CCOC(=O)CNC(=O)NCc1cccn1Cc1ccccc1	40.8%
O=C(Cn1cnc2ccsc2c1=O)NCCCc1nnc2ccccn12	34.3%
Cn1cncc1-c1nnc([C@H]2CCN(CC3CCCCC3)C2)o1	-17.1%
CC1=C(c2ccc(C(C)C)cc2)S(=O)(=O)N=C1N1CCc2ccccc21	49%
Cc1ccc(N2CC[C@H]3OCC[C@@]3(C(=O)NCC3CC3)C2)nn1	12.5%
Cc1noc(C)c1CN1CCOC(CNc2cccnn2)C1 (configuration not stated)	-7.35%
NC(=O)NC(=O)C(c1ccccc1)N1CCN(Cc2ccccc2)CC1 (configuration not stated)	24%
O=C(CN1CCCCC1)N1CCC(c2cc(=O)n3c(n2)CCCCC3)C1 (configuration not stated)	-15.3%
Cc1n[nH]c(C2CN(Cc3nnc(C4CCC4)o3)CCO2)n1 (configuration not stated)	0.914%
CCOCC(=O)NCCCn1ccnc1-c1ccccc1	16.5%
CCN1CC(COC(C)(C)C)Oc2ccncc2S1(=O)=O (configuration not stated)	13.1%
CSCc1cccc(S(=O)(=O)NCCO)c1	0.266%
Cc1cc(C(=O)N(C)C2CCN(C)C2)c2ccc(F)cc2n1 (configuration not stated)	21.5%
COC[C@]12COC[C@H]1CN(Cc1cc(OC)cc(OC)c1)C2	35.8%
CNC(=O)CN1CCc2c(CNc3nccs3)n[nH]c2C1	-4.88%
O=C(c1ccncc1)N1CCCn2c(CN3CCCCC3)nnc2C1	31.8%
O=C1CN(c2ccc(C(=O)N3CCc4ccccc43)cn2)CCN1	49%
CCc1nc2n(n1)CC(NCc1nc(Cc3ccccc3)no1)CC2 (configuration not stated)	19.6%
COc1ccc(-n2nnnc2C(C)(C)Nc2ccc(C)cc2C)cc1	77.7%
CNC(=O)c1cn[nH]c1C1(C)CCCN(Cc2nccn2C(C)C)C1 (configuration not stated)	46%
CCc1ncc2c(n1)CN(C(C)C(=O)Nc1ccc(Cl)cn1)CC2 (configuration not stated)	48.2%

Structure (SMILES)	INHIBITION
Cc1ccc(NC2CCN(C(=O)CCc3c(C)noc3C)CC2)nn1	7.12%
NC(=O)N1CC[C@H](O)[C@@H]1Cc1cccnc1	38.1%
CCS(=O)(=O)N1CCCCC1c1nc(C(C)C)no1 (configuration not stated)	57.3%
Cc1ccc(C(=O)NCCN2CCOCC2)c(=O)[nH]1	-14.1%
CC(C)NC(=O)N1CCC2(CC1)Cc1ccccc1CNC2=O	29.5%
O=C(O)c1cn(CC2CCCN(c3nc4ccccc4s3)C2)nn1 (configuration not stated)	46.6%
COCCOCC1CCN(C(=O)c2ccc3[nH]cnc3c2)C1 (configuration not stated)	-24.9%
CN1CCC(N(C)CCC(=O)N2CCC(CCc3ccccc3)CC2)C1 (configuration not stated)	74.3%
Cc1ccc(-c2nc(CN3CCOC(Cn4cccn4)C3)no2)cc1 (configuration not stated)	-13.5%
O=C(CN1CCCC(c2ccn[nH]2)C1)Nc1nc2c(s1)CCCC2 (configuration not stated)	86.9%
CN(C)c1cc2c(nn1)CCN(C(=O)C1CCCc3ccccc31)C2 (configuration not stated)	5.03%
Cc1cc(Cc2ccccc2F)cc(C2CCCNC2)n1 (configuration not stated)	36.9%
O=C(COC1CCCC1)NC(C(=O)Nc1cc[nH]n1)c1ccccc1 (configuration not stated)	62.6%
COc1cc(CNC(=O)COC2CCCCC2)ccc1O	26.5%
Cc1cc(NC(C)Cc2cccs2)n2nccc2n1 (configuration not stated)	42.1%
Cc1noc(C)c1CN1CC[C@H]2C[C@H](c3nccs3)O[C@@H]2C1	40.4%
Cc1cc(N2CCC(O)CC2)nc(C2CCCN2C)n1 (configuration not stated)	9.6%
O=C(NCc1cncc2c1CCN(Cc1ccc(F)cc1)C2)C1CC1	-14.4%
COC1CCN(C(=O)CC2CCCC2)CC(=O)N(C)c2ccccc21 (configuration not stated)	3.31%
CCN(CC)C(=O)CN(C)Cc1nc2c(cnn2C)c(=O)[nH]1	37.2%
CCN(CC1CCOC1)C(=O)NCc1nnc2n1CCC2 (configuration not stated)	42%
c1nc(N2CCCCC2Cn2cncn2)c2ccsc2n1 (configuration not stated)	45.8%

Structure (SMILES)	INHIBITION
CC(=O)N1CCC(c2nccnc2Nc2cnccn2)CC1	-21.6%
CNC(=O)[C@H]1C[C@@H]2CN(C(=O)c3ccccn3)C[C@@H]2N1S(C)(=O)=O	37.2%
CCc1ccc(C(=O)N2CCC(N(C)C(=O)OC(C)(C)C)C2)o1 (configuration not stated)	71.2%
CCn1cnnc1CNC(=O)N1CCC(C)CC1	-13.5%
CSC1(CNC(=O)N(C)Cc2sccc2C)CCOCC1	43.4%
COc1ccc(CNc2cnn(CC(F)F)c2)cc1	64.9%
CN(CCN1CCOCC1)C(=O)CCc1cccc(Cl)c1	-3.16%
COCCC(=O)N1CCN(CC(C)C)c2nc(C)ccc2C1	7.24%
c1cncc(-c2noc(CNc3ncnc4c3CCNCC4)n2)c1	8.74%
CN(C)CC(C)(C)Cn1cnc(-c2ccccc2)c1-c1ccncc1	-18.1%
CN1CCC2(CC1)Cc1ccccc1CN(C(=O)CN)C2	29.2%
COc1cc(Oc2cnc3ccccc3n2)ccc1CN1CCCC1	84.9%
CN1CCN(C(=O)[C@@H]2CC[C@@H]3[C@@H](CCN3c3ncccn3)O2)CC1	34.6%
Cn1c(N)c2c(=O)n(C)c(-c3ccc(Cl)cc3Cl)cc2c(C#N)c1=O	66%
CCCC1CCCN(C(=O)Nc2cccnc2OC)CC1 (configuration not stated)	81.6%
Cc1nn(C)c2c(NCc3cccnc3)nc(C(C)C)nc12	-34%
N#CCCN(Cc1ccccn1)Cn1cc(Cl)cn1	46.4%
CNCc1ccc([C@@H]2CN(C(C)=O)C[C@H]2C(=O)N(C)C)cc1	35.55%
CO[C@@H]1CC[C@@H](NS(=O)(=O)c2cn(C)nc2C)[C@H]1O	33.8%
O=C(NCCNc1ncccn1)C1CC(=O)N(Cc2ccco2)C1 (configuration not stated)	2.3%
OC(CN1CCN(Cc2cccnc2)CC1)c1cccs1 (configuration not stated)	10.1%
Cn1ncc2c1CCCC2NCc1cnc(-c2ccccc2)nc1 (configuration not stated)	33%

Structure (SMILES)	INHIBITION
O=C(c1cncs1)N1CCC(Cc2cnc3[nH]ccc3c2)CC1	64.1%
CCOc1ccc(N2CCCN=C2NC(=O)c2ccc(Cl)cc2)cc1	19.3%
CCN(CC)C(=O)CN1CCc2c(nc(C3CCNCC3)nc2NC)C1	-3.94%
O=C(NC1CCCC1)N1CC[C@H]2[C@H]1CCN2c1nncs1	26%
COc1ccc(CC(=O)N2CC[C@@H]3CN(C)S(=O)(=O)[C@@H]3CC2)cc1	37.5%
Cc1nnc(N2CCOC(C)(C(=O)NC3CCCC3)C2)c2ccccc12 (configuration not stated)	4.41%
Cc1cc(CCC2CN(CC3(O)CCCCC3)CCO2)ncn1 (configuration not stated)	-3.02%
CC(C)N1CCC(C(=O)N2CCC(c3ccc(F)cc3)C2)CC1 (configuration not stated)	73%
O=C(c1ncccn1)N1C[C@@H]2COC[C@]2(COc2cccnc2)C1	46.6%
COc1ccc(CN2C[C@@H]3C(CC(=O)N4CCCC4)[C@@H]3C2)cc1 (some centres not stated)	17.4%
Cc1ccccc1OCC(O)C(=O)N1CCC2(CC1)CN(C)C(=O)O2 (configuration not stated)	39.6%
COc1ccc(C)cc1CC(=O)NC(CC(=O)O)c1ccc(F)cc1 (configuration not stated)	58.3%
CC[C@H](C)[C@H](N)C(=O)N1CC(=O)c2sc(NC3CCCCC3)nc2C1	35.2%
Cc1cccc(COCC2c3nnn(C)c3CCN2Cc2ccoc2)n1 (configuration not stated)	-5.08%
Cc1ccc(CN2CCN(C3CSCCSC3)CC2CCO)o1 (configuration not stated)	50.9%
C1=C(CNC2CCc3ncnn3C2)COc2ccccc21 (configuration not stated)	61.6%
Cc1nc(C2CCCN2C(=O)CCc2ccc(F)cc2)ncc1C(N)=O (configuration not stated)	43.6%
O=C1C(NCc2ccc3c(c2)CCO3)CCN1Cc1ccccc1 (configuration not stated)	6.88%
Cc1ccc(NC2CCN(C(=O)c3cc4c(s3)CCC4)CC2)nn1	-11.4%
